Screens deposited in PubChem by National Center for Advancing Translational Sciences (NCATS).
Pin1 inhibitor – human Pin1 inhibition; hit rate 0.009% among 390,000; Q13526; Potency, µM (doses to about 115 µM), for inactives: at the highest dose activity, negative = inhibition, usual class: inhibitors; Pin1 FP peptide displacement, HiFluor488, 10 min; AID 504891; active = well fitted inhibition curve with a large enough effect in the polarisation, with a control signal flat, not every such curve was filed as active; inconclusive = small, poorly fitted or top-dose-only effect, or effect the other way, or a change in a side signal; inactive = no such curve, though single readings can be large or run the other way; the % refers to the polarisation
Chronic BCR inh – inhibitors of chronic active B-cell receptor signaling; ABC-DLBCL IkBa-CBG/CBR reporter, luminescence ratio, 4 h; Potency, µM (series often up to 46.1 µM), without a hit: at the highest dose activity change, negative = inhibition, usual class: inhibitors; hit rate 0.05% among 340,000; AID 493014; active = well fitted inhibition curve with a large enough effect in the signal ratio, with a control signal flat, not every such curve was filed as active; inconclusive = small, poorly fitted or top-dose-only effect, or effect the other way, or a change in a side signal; the % refers to the signal ratio;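 note: plate controls were basal doxycycline-induced cells for no effect and cells given 10 µM MG132 for full effect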
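TMD8 human ABC-DLBCL cells with doxycycline-inducible IκBα–green luciferase fusion and unfused red luciferase, in 0.5% FBS medium; compounds up to 46 uM, 4 h at 37C. Green/red luminescence ratio, filter-overlap corrected, fitted to concentration-response curves.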
Anesthetic bind – binds horse apoferritin like a general anesthetic; P02791; hit rate 0.074% among 350,000; AID 485281; apoferritin/1-aminoanthracene competitive binding, fluorescence; Potency, µM (doses to about 77.5 µM), without a hit: at the highest dose activity change, negative = displacement, usual class: inhibitors; note: nearly all actives have a fitted effect of over 20% in size
Target sequence (P02791 2-175 limits assumed): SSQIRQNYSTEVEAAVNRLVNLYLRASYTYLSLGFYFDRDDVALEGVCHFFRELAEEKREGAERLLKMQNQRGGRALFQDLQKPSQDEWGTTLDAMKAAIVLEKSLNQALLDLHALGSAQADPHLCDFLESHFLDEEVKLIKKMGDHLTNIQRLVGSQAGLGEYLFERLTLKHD
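Concentration-response curves derived by four-parameter Hill fitting of normalized fluorescence, where compounds displaced 1-AMA from 10 uM horse apoferritin following a brief 10 min room-temperature incubation; propofol titration acted as positive control.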
B2AR arrestin – recruits beta-arrestin to the human beta2-adrenergic receptor. P07550. beta-arrestin recruitment to beta2AR, cell-based reporter. Potency, µM (doses to about 46.1 µM), without a hit: at the top dose activation, usual class: activators. hit rate 0.02% among 330,000;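 note: 0% = DMSO controls and full agonism = EC100 isoproterenol or metaproterenol; nearly all actives have a fitted effect of over 65% in size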
FEN1 inh – inhibitors of human flap endonuclease 1; Recombinant FEN1 flap cleavage, fluorescence, 15 min; Potency, µM (titrated, usually from 114 µM), for the others: top-dose activity change, negative = inhibition, hits mostly inhibitors; hit rate 0.35% among 390,000; AID 588795; note: nearly all actives have a fitted effect of over 65% in size
Target sequence (P39748 whole entry, looked up): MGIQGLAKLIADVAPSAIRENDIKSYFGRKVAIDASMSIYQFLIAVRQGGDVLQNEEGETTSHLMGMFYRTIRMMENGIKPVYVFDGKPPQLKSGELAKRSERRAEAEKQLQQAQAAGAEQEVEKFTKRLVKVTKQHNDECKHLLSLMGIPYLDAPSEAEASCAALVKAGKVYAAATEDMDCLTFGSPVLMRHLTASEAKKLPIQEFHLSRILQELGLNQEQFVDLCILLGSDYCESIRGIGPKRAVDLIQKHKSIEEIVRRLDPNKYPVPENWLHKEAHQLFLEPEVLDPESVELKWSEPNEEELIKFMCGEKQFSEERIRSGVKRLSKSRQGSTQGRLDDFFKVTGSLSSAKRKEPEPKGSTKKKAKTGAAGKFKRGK
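Potency values derive from four-parameter Hill fits of normalized qHTS data. The reaction used 10 nM FEN1 preincubated 15 min at room temperature with compound, then 50 nM DNA substrate, read at 0 and 15 min.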
PGK inhibitor – T. brucei PGK inhibition | P07378 | PGK/GAPDH coupled, Kinase-Glo luminescence, 60 min | Potency, µM (highest dose often 57.5 µM), without a hit: at the highest dose activity change, negative = inhibition, actives largely listed as inhibitors | hit rate 0.043% among 380,000; note: nearly all actives have a fitted effect of over 60% in size
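Luminescent ATP detection (Kinase-Glo Plus) follows a 60-minute room-temperature incubation, with wells lacking PGK as controls. Buffer: 100 mM TEA (pH 7.6), 5 mM MgCl2, 0.01% Tween-20. Coupling enzyme GAPDH (100 nM final) supplies unstable 1,3-BPG in-well.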
* hit, by the source's call; i = inactive; ? = inconclusive; / = not tested or not shown; ! = not confirmed by another sample; [ ] = remark or other dose. Hits are enriched below; roughly 0.45% of the tested compounds scored in any of these assays. Unless noted, calls come from the whole dose curve; as a rule, active = well fitted curve in the direction sought with a large enough effect; inconclusive = small, poorly fitted or top-dose-only effect, or another doubt; inactive = no such curve, though single readings can be large; an effect the other way counts as inactive or inconclusive. Unless noted, % is set by controls: 0 for no effect and ±100 for the full control effect; potency is the fitted concentration of half-maximal effect.

SMILES | Pin1 inhibitor | Chronic BCR inh | Anesthetic bind | B2AR arrestin | FEN1 inh | PGK inhibitor
CCn1c(CSc2nnc(-c3cccnc3)n2-c2ccccc2C)nc2cc(C(=O)O)ccc21 | / | 0.3% | 5.1% | -0.1% | / | /
C(=C\c1ccnc2ccccc12)/c1ccc(N2CCNCC2)cc1 | / | / | / | / | -12.1% | /
COc1ccc(C(=O)NCCN(C)C)c2nc3ccccc3cc12 | -8.4% | / | / | / | 14.1µM* | -1.8%
N#Cc1ccc(S(=O)(=O)N2CCN(S(=O)(=O)c3ccc4c(c3)OCCO4)CC2)cc1 | -3.6% | / | / | / | / | /
CC(=O)Nc1ccc(Oc2ccc([N+](=O)[O-])cc2Cl)cc1 | -9.4% | -1.5% | 15.8µM* | -0.4% | 2.4% | -1.2%
O=c1c2ccccc2sc2c(CO)ccc(NCCN3CCCCC3)c12 | 8.6% | / | / | / | 39.8µM* | -5.5%
Cc1ccc(C2=NC(=O)/C(=C/c3cc(O)c(O)c(Br)c3)S2)cc1 | 30.9% | ? | -22.4% | -0.5% | 11.2µM* | ?
CCCSC1=N/C(=C\c2ccc([N+](=O)[O-])o2)C(=O)S1 | / | 12.4% | -14.1% | -0.1% | 35.5µM* | ?
N#C/C(=C/c1cn(Cc2ccc(F)cc2)c2ccccc12)C(=O)Nc1cccc(Cl)c1 | ? | / | 69.1% | / | 89.1µM* | 1.4%
CCOc1cccc(C=NNc2ccc(S(=O)(=O)Nc3ccccc3C(=O)O)cc2[N+](=O)[O-])c1O | ? | 11.8% | / | -0.3% | -30.8% | -6.8%
Cc1c(F)cccc1Cn1cnc2c(cnn2C(C)(C)C)c1=O | / | / | / | / | 5.3% | /
CCCC(C)NS(=O)(=O)c1ccc(OC)c(C)c1 (stereo not given) | 5.4% | 10.2% | 15.8µM* | -0.4% | -2.9% | -7.0%
NC(=S)N/N=C1\CC(c2ccc3c(c2)OCCCO3)Oc2ccc(F)cc21 (stereo not given) | ? | 17.8µM* | -5.4% | ? | -2.9% | 8.8%
CC(C)(C)OC(=O)NCc1nnc(-c2cc3ccccc3[nH]2)s1 | 2.2% | / | / | / | / | /
Cc1cccc(C(=O)NC2CCN(C#N)CC2)c1 | 0.7% | / | / | / | / | /
COC(=O)NC(/C(C(=O)OC)=C(\C)NCc1ccccc1)c1ccc(Cl)cc1 (stereo not given) | / | / | -7.3%[15.3 µM] | / | / | /
Cc1cc2c(s1)c1cnn(Cc3ccccc3)c(=O)c1n2C | -3.5% | / | / | / | / | /
O=[N+]([O-])c1ccc(Sc2cccc[n+]2[O-])c2nonc12 | ? | ? | 1.1% | 0.5% | 22.4µM* | ?
CCCCCCCCCCCCCCCC[n+]1ccc(/C=C/c2c(C)[nH]c3ccccc23)cc1 | / | / | / | / | -29.9% | /
CC(C)(Cc1c[nH]c2ccccc12)NCC(O)COc1ccccc1C#N (stereo not given) | / | / | -15.8% | / | / | /
COc1nc(NC23CC4CC(CC(C4)C2)C3)nc(OC)n1 | 5.6% | -2.1% | 7.08µM* | 0.4% | -7.3% | -1.1%
COc1cc2c(cc1OC)-c1c(OC)c(OC)cc3ccnc(c13)C2=O | -5.4% | ? | 10.1% | -1.8% | 7.94µM* | -6.0%
COc1cccc(CNC(=O)Cn2nc(-c3ccc(Cl)cc3)ccc2=O)c1 | 4.0% | -3.4% | 6.31µM*! | -0.2% | 9.2% | -0.8%
CC(C)(C)n1ncc2c(=O)n(Cc3c(F)ccc(Cl)c3Cl)cnc21 | / | / | / | / | -14.4% | /
CCN(CC)C(=O)c1nn(-c2ccc(OC)cc2)c(=O)c2c(N)scc12 | -16.5% | / | / | / | / | /
O=C(N/N=C1/C(=O)c2cccc3cccc1c23)c1ccc(Cl)cc1 | ? | ? | ? | 0.0% | 79.4µM* | ?
Oc1c(CN2CCc3ccccc3C2)cc(Cl)c2cccnc12 | -12.5% | ? | ? | 7.08µM* | 39.8µM* | -7.2%
CC(=O)Nc1ccc(S(=O)(=O)O)c2cc(S(=O)(=O)O)c(N=Nc3ccc(N=Nc4ccc(S(=O)(=O)O)cc4)c4ccc(S(=O)(=O)O)cc34)c(O)c12 | / | / | / | / | 1.26µM* | /
CSc1ccc(-c2sc(Nc3ccccc3)n[n+]2-c2ccccc2)cc1 | 17.2% | -18.5% | -13.6% | -0.6% | 22.4µM* | 3.8%
Cc1cnn(CCC(=O)NNC(=S)NCC(C)C)c1 | 1.2% | 18.4µM* | -0.5% | 0.1% | 14.2% | i
